Assay outcomes: PubChem, several laboratories
Compounds with a hit are over-represented: about 3% of the library has one in this group of screens.
Peg3 prom inh-1 – Peg3 promoter activity inhibition; 360,000 compounds, 1.7% hits; HeLa PEG-Prom luciferase reporter, luminescence, overnight; inhibition, % at 20 µM;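 active means inhibition of at least 50% at 20 µM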
EWS-Fli inh – EWS/Fli transcriptional activity inhibition; A673 NR0B1-luciferase reporter, viability-normalised; inhibition, % at 12.6 µM; 350,000 compounds, 0.67% hits; AID 651661;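 active means mean inhibition of at least 50% after viability correction, with every replicate also passing that limit; inconclusive means mean reaches 50% but only one of two replicates passes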;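 further: firefly luciferase signal divided by Alamar Blue viability fluorescence both relative to DMSO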
ABHD5-PLIN5 inh – ABHD5-PLIN5 protein interaction inhibition; Q00G26+Q8WTS1; inhibition, % at 4 µM; 360,000 compounds, 0.78% hits; Split G. princeps luciferase complementation, luminescence, 4 h;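 active means inhibition above the mean inhibition across every tested compound plus 3 SD, cut at about 22% in these data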;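 further: 0% = DMSO only wells and the 100% control is not disclosed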
Target sequence (Q00G26 whole entry, looked up): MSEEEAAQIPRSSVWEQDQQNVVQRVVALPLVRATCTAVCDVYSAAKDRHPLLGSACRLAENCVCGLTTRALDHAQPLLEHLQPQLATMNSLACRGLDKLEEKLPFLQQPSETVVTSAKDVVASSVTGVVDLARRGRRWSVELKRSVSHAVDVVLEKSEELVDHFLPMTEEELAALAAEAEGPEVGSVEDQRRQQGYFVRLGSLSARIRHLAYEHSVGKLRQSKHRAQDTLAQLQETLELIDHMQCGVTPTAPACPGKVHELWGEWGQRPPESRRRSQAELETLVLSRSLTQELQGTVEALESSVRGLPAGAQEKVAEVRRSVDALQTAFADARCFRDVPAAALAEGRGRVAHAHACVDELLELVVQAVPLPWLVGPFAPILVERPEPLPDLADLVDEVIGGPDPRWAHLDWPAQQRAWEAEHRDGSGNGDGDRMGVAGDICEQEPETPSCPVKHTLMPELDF
Target sequence (Q8WTS1 whole entry, looked up): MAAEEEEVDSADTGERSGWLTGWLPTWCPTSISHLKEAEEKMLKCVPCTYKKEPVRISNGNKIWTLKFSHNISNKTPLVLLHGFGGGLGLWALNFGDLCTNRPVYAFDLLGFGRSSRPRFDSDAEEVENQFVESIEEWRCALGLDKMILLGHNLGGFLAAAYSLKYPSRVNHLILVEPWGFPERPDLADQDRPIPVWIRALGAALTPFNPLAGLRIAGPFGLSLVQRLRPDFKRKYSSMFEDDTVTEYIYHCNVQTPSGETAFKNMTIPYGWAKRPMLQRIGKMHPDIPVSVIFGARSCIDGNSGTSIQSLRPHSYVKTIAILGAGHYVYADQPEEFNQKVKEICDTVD
PAX8 reporter – PAX8 transcriptional activity inhibition. RMG-I TPO-luciferase reporter, SteadyGlo, 24 h. inhibition, % at 12.6 µM. 360,000 compounds, 1.2% hits. AID 652154;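 active means mean replicate inhibition at least 60% with every replicate also reaching 60%; inconclusive means only one of the two criteria is met; inactive means mean below 60% and not all replicates reaching 60%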;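 further: luciferase light reporting Pax8 driven TPO promoter activity; plate controls were median of neutral control wells for no effect and mitoxantrone controls for full effect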
Shn3 inh set2 – Schnurri-3 reporter inhibition in Clone20 osteoblasts | Clone20 osteoblast Shn3 3'UTR firefly luciferase, 24 h | inhibition, % at 12.5 µM | 360,000 compounds, 0.52% hits;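 active means mean inhibition of at least 75% with every replicate also reaching 75%; inconclusive means mean inhibition at least 75% but some replicate below; inactive means mean inhibition below 75%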;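 further: 0% = median of neutral control wells and 100% = pilot-screen positive control compound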
MITF TRPM1 inh – inhibitors of MITF-driven TRPM1 promoter in melanoma cells. SK-MEL-5 TRPM1 promoter luciferase, 24 h. inhibition, % at 12.5 µM. 330,000 compounds, 0.83% hits;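 active means mean inhibition across replicates of 60% or more, whatever share of single replicates reaches that level; inconclusive means some that reach 60%, reason not given; inactive means mean inhibition across replicates below 60%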
Peg3 prom inh-2 – Peg3 promoter inhibition confirmation. HeLa PEG-Prom luciferase reporter, luminescence, overnight. inhibition, % at 20 µM. shares compounds with Peg3 prom inh-1. 1,300 compounds, 84% hits. AID 602417;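 active means at 20 µM dose, 40% or more inhibition averaged across four replicates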
* = called active by the depositor; ? = inconclusive; · = no result shown.

SMILES	Peg3 prom inh-1	EWS-Fli inh	ABHD5-PLIN5 inh	PAX8 reporter	Shn3 inh set2	MITF TRPM1 inh	Peg3 prom inh-2
COc1ccc(Cl)cc1NC(=O)CCN1CCN(c2ccccc2C)CC1	12.9	·	6.6	·	7.3	-3.2	·
O=[N+]([O-])c1ccc(N=Nc2c(O)[nH]c3ccc(F)cc23)cc1	-79.8	-92.3	5.4	-102.5	-21.2	-52.4	·
CCCC(=O)Nc1ccc2c(c1)C(=O)N(C)C[C@H](OC)[C@H](C)CN(CC1CCOCC1)[C@H](C)CO2	·	-5.9	·	·	·	·	·
C=CCn1c(COc2ccccc2)nnc1SC(C)C(=O)N/N=C/c1cc(Cl)ccc1O (stereo not given)	60.5*	·	-2.9	·	?	?	71.1*
CN1c2ccc(Br)cc2[C@H]2[C@H](CCN2C(=O)C2CCC2)[C@@H]1CO	·	1.5	·	·	·	·	·
CCCOc1ccc(/C=N/Nc2ccccc2[N+](=O)[O-])c(O)c1	26.4	23.1	1.9	-111.4	-11.8	56.7	·
Cc1nc(SCC(=O)Nc2nc3ccccc3s2)c(C#N)c(C)c1C	92.8*	87.4*	-2.9	107.9*	?	95.9*	90.1*
O=C(C[C@H]1CC[C@@H](NC(=O)c2ccncc2)[C@@H](CO)O1)Nc1ccc(-c2ccccc2)cc1	·	-3.2	·	·	·	·	·
CC(=O)Nc1nc2cc3c(cc2s1)OCO3	-222.3	-34.5	6.2	-143.9	-55.2	·	·
Cc1cc(Oc2ccccc2)nc(-c2ccccc2)n1	-30.5	·	2.6	·	-22.0	-14.6	·
CCC(C)NC(=O)c1c(N)n(/N=C/c2cccnc2)c2nc3ccccc3nc12 (stereo not given)	50.4*	·	8.3	·	2.0	-7.0	15.5
CC(C)Cc1ccc(C(C)C(N)=NCCc2ccccc2)cc1 (stereo not given)	104.0*	34.2	12.2	12.7	2.4	70.6*	99.2*
C[C@H]1CN([C@@H](C)CO)C(=O)Cc2cc(N(C)C)ccc2O[C@@H]1CN(C)Cc1ccc2c(c1)OCO2	·	11.6	·	-3.6	·	·	·
N=c1n(CC(=O)c2ccc([N+](=O)[O-])cc2)c2ccccc2n1Cc1ccc(Cl)cc1	109.0*	·	-0.8	·	3.4	91.7*	97.0*
O=C(CSc1ccccc1)N1CCN(S(=O)(=O)c2ccccc2F)CC1	-15.2	-6.0	5.9	0.3	-4.0	10.2	·
O=S(=O)(Nc1cccc2ncccc12)c1cccs1	103.1*	·	-0.7	·	94.0*	84.2*	96.7*
O=C(C[C@H]1CC[C@@H]2[C@H](COC[C@H](O)CN2Cc2ccc(Oc3ccccc3)cc2)O1)N1CCc2ccccc2C1	·	43.0	·	27.7	·	·	·
COc1cc(CC(=O)NC2CCCc3ccccc32)cc(OC)c1OC (stereo not given)	3.6	2.9	-4.7	-0.3	5.8	1.2	·
N=c1n(CC(=O)c2ccc([N+](=O)[O-])cc2)c2ccccc2n1Cc1ccccc1	66.0*	·	-1.1	3.6	15.8	85.2*	42.4*
Cc1cccc(N=C2Sc3nc4c(C)c(C)ccc4cc3CN2CCN2CCOCC2)c1	55.0*	0.7	-6.4	·	-13.5	-3.4	56.7*
COc1ccc(NC(=O)Nc2ccc3c(c2)C(=O)N([C@H](C)CO)C[C@H](C)[C@@H](CN(C)Cc2ccc(Oc4ccccc4)cc2)O3)cc1	·	-0.8	·	-15.6	·	·	·
Cc1nc2c(-c3ccc(Cl)cc3)c(C)[nH]n2c(=O)c1Cc1ccccc1	59.2*	14.0	-0.2	61.6*	37.6	39.2	67.3*
CCOC(=O)c1nnn(-c2ccccc2)c1C	-32.1	·	-1.1	-9.4	-24.7	-13.8	·
COc1ccc(C(=O)Nc2nnc(-c3ccco3)s2)cc1	63.2*	·	3.0	·	36.7	33.6	-39.2
CCCNC(=O)N(C)C[C@@H]1Oc2ncc(C#CC3(O)CCCC3)cc2C(=O)N([C@H](C)CO)C[C@H]1C	·	-17.2	·	-8.0	·	·	·
SMILES	Peg3 prom inh-1	EWS-Fli inh	ABHD5-PLIN5 inh	PAX8 reporter	Shn3 inh set2	MITF TRPM1 inh	Peg3 prom inh-2
CC(=NNC(=S)N1CCN(C2CCCCCC2)CC1)c1ccccn1	102.2*	48.0	-21.3	94.4*	93.1*	83.0*	98.5*
COc1ccc(S(=O)(=O)N(C)C[C@H]2OCCCC[C@@H](C)Oc3ccc(NS(=O)(=O)c4cn(C)cn4)cc3C(=O)N([C@H](C)CO)C[C@H]2C)cc1	·	·	·	6.5	·	·	·
O=C(Nc1nc2cc3c(cc2s1)OCO3)C1=COCCO1	61.5*	80.3*	5.2	33.5	72.6	82.9*	63.9*
C=C(C)Cn1c(SCC(=O)N/N=C/c2c(O)ccc3ccccc23)nc2ccccc2c1=O	60.9*	·	-5.8	·	29.4	19.5	63.9*
COc1cc(OC)cc(-c2c(-c3cccs3)c3cc(-c4ccc(N(C)C)nc4)ccc3n2C)c1	52.0*	-2.7	-7.3	3.0	-0.7	-15.1	24.6
Cn1c2ccccc2c2ccc3c(c21)C(=O)C=CC3=O	104.5*	-4.9	6.2	0.2	94.4*	89.3*	100.7*
O=C(C[C@@H]1C=C[C@@H](NC(=O)Nc2ccccc2F)[C@@H](CO)O1)NCc1ccc(-c2ccccc2)cc1	·	-0.3	·	7.5	·	·	·
C=CCOc1ccc(/C=C2/C(=O)ON=C2C)cc1OC	46.8	17.4	2.3	13.2	47.4	16.7	·
Cc1cc(Sc2ncnc(N)c2[N+](=O)[O-])ncn1	105.9*	·	15.8	·	98.6*	77.6*	99.5*
CC(=O)Nc1ccc(NC(=O)CCc2nc3sc4c(c3c(=O)[nH]2)CCCC4)cc1	6.4	-3.2	-5.2	-6.4	-4.2	5.1	·
C[C@H](CO)N1C[C@H](C)[C@@H](CN(C)Cc2ccncc2)Oc2ccc(NC(=O)Nc3ccc(F)cc3)cc2CC1=O	·	4.1	·	16.3	·	·	·
CO[C@@H]1CN(C)C(=O)c2cc(NC(=O)c3cccc(F)c3)ccc2OC[C@@H](C)NC[C@@H]1C	·	-7.8	·	·	·	·	·
O=C(/C=C/c1ccc2ccccc2n1)N1CCN(S(=O)(=O)c2ccccc2F)CC1	50.2*	9.7	4.6	58.6	36.5	29.5	38.8
CCCOc1ccc2cc(-c3ccccn3)c(=O)oc2c1	74.4*	77.2*	-4.7	73.8*	59.7	51.1	68.0*
O=C(/C=C/c1ccccc1Cl)N1CCCN(C(=O)/C=C/c2ccccc2Cl)CC1	-78.1	·	8.4	17.1	0.5	-13.6	·
C[C@@H]1CN([C@@H](C)CO)C(=O)c2cc(NC(=O)CCCN(C)C)ccc2O[C@@H](C)CCCCO[C@H]1CN(C)S(=O)(=O)c1cccs1	·	5.3	·	·	·	·	·
O=S(=O)(c1cccc(F)c1)N1CCN(c2nc(-c3cccnc3)nc3ccccc23)CC1	53.2*	14.2	-0.9	12.6	15.3	13.3	54.7*
Fc1cccc(Cc2c(-c3ccccc3)nc3ccc(Cl)cn23)c1	-66.8	-43.4	4.8	-94.2	-3.3	·	·
CC(=O)Nc1cccc(-c2cc(NC=O)c3ncc(-c4ccc(C(C)=O)cc4)n3c2)c1	54.2*	7.1	-1.1	70.9*	23.0	·	55.8*
O=C(CCn1cnc(-c2ccccc2)c1-c1ccccc1)N/N=C/c1ccccc1O	55.6*	23.7	-0.1	47.1	?	27.2	69.7*
